# Screens (PubChem BioAssay)
# This is a sample that favours compounds with a hit; in the whole collection about 4.1% have one here.
# ssDAF12 agonist: activates DAF-12 receptor from parasite S. stercoralis | HEK293 ssDAF-12/GRIP1 lit1-tk-luc reporter, luminescence; % of 3 µM dafachronic acid response | activation, % at 6.8 µM | AID 652126 | 1% of 370,000 active;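 active = activation above the mean over all tested compounds plus 3 SD, cut at about 0.9% in these data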;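 note: 0% = DMSO-only wells and 100% = 3 µM delta7-dafachronic acid wells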
# DAX1 inh-1: blocks DAX1 repression of SF-1 activated StAR promoter; HEK293T StAR-luciferase reporter, SF-1/DAX-1 repression relief; inhibition, % at 6.8 µM; 1.1% of 370,000 active;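 active = inhibition above the mean over all tested compounds plus 3 SD, cut at about 3.6% in these data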;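 note: 0% = DAX-1 cells with DMSO and 100% = cells lacking DAX-1 with DMSO; higher inhibition means more luminescence from relief of DAX-1 repression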
# DAX1 inh-2: inhibits human nuclear receptor DAX1. HEK293 Gal4-DAX1 luciferase reporter, luminescence. inhibition, % at 6.75 µM. 0.99% of 340,000 active;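 active = inhibition above the mean over all tested compounds plus 3 SD, cut at about 4.2% in these data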;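 note: 0% = DAX1-transfected cells with DMSO and 100% = empty-vector control cells with DMSO; inhibition shows as a rise in luminescence from relieved DAX1 repression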
# Target sequence (P51843 207-470 limits assumed): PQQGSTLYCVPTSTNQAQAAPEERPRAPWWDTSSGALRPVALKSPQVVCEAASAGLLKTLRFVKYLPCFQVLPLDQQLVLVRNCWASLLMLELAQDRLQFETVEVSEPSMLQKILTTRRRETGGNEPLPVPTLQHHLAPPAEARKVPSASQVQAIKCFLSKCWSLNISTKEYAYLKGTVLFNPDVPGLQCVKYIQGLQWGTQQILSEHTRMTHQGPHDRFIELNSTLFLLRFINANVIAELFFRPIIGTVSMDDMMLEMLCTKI
# hgDAF12 agonist: activates the H. glycines DAF-12 receptor ligand-binding domain; 1.8% of 370,000 active; activation, % at 6.8 µM; HEK293 GAL4-hgDAF12 UAS-luciferase reporter, agonist luminescence; normalized to butyrate control;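 active = activation above a cutoff set at the mean of all screened compounds plus 3 SD, cut at about 10% in these data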;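 note: 0% = DMSO wells and 100% = sodium butyrate wells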
# hcDAF-12 act: H. contortus DAF-12 activation, primary screen; HEK293 hcDAF-12 lit1-tk-luc reporter, luminescence; 0% DMSO, 100% Δ7-dafachronic acid; activation, % at 6.8 µM; 1.4% of 370,000 active;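 active = activation above the mean of all tested compounds plus 3 SD, cut at about 5.5% in these data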;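 note: 100% = response to 3 µM Δ7-dafachronic acid high control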
# DAX1 conf: NR0B1 (human) inhibition, confirmation. shares compounds with DAX1 inh-1. HEK293T StAR-promoter luciferase reporter, SF-1/DAX-1 repression. inhibition, % at 6.8 µM. 87% of 2,400 active. AID 652134;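 active = inhibition above the average of every tested compound plus 3 SD, cut at about 3.8% in these data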;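 note: 0% = DAX-1 cells with DMSO and 100% = no DAX-1 control cells with DMSO; active compounds raise luminescence by relieving repression of the StAR reporter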
# SF1 mutant ctr: counter-screen for DAX1 inhibitors: nonselective inhibitors with SF-1 AF2 mutant | shares compounds with DAX1 inh-1 | HEK293 StAR-luciferase, luminescence | inhibition, % at 6.8 µM | 78% of 2,400 active | AID 652136;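 active = inhibition above the mean of all tested compounds plus 3 SD, cut at about 3% in these data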;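 note: 0% = DAX-1 transfected cells with DMSO and 100% = cells without DAX-1 with DMSO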
# Numbers without * were called inactive; x = not tested or not shown; ! = not active in a repeat.
SMILES,ssDAF12 agonist,DAX1 inh-1,DAX1 inh-2,hgDAF12 agonist,hcDAF-12 act,DAX1 conf,SF1 mutant ctr
COc1ccc2cc3cc(C(=O)NCCCN4CCc5ccccc5C4)sc3nc2c1,0,1,1,5,1,x,x
CCOc1ccc(/C=N/NC(=O)c2ccoc2C)cc1OC,0,3,1,9,1,x,x
C[C@H](O)[C@@H]1CN2CCc3ccc(N4CCOCC4)cc3[C@@H]2C[C@@H]1N(C)C(=O)c1ccccc1F,-1,-1,x,4,-1,x,x
C#CCN1C(=O)[C@]2(NCCc3c2[nH]c2ccc(OC)cc32)c2ccccc21,-1,0,x,2,0,x,x
Cc1ccc(C)c(C(=O)COc2ccc(C)nc2[N+](=O)[O-])c1,0,0,0,-2,2,x,x
Cc1cc(F)ccc1-c1cc(C(=O)Nc2ccc(F)cc2)[nH]n1,0,9.6*,x,12*,2,11*,5.6*
CCOc1c(Cl)cc(C(=O)Nc2cccc(C(=O)O)c2)cc1Cl,0,7.6*,-3,6,4,6.5*,4.6*
CCN(CC(=O)Nc1ccc2c(c1)OCCO2)C(=O)c1ccc(C(F)(F)F)cc1,-1,5.2*,1,7,3,5.9*,3.0*
Nc1cccc2cc(-c3ccccc3)oc12,0,5.3*,2,7,2,6.5*,5.6*
Cn1cccc1C(=O)N1CCN(S(=O)(=O)c2ccc(Cl)s2)CC1,-1,-1,x,-5,-1,x,x
CCCCN(C)CCNC(=O)CN1C(=O)CSc2ccc(S(=O)(=O)N3CCCC3)cc21,-1,7.2*,1,2,0,3,1
COc1ccc(OCc2cc(C(=O)N(C)CC3CCCCO3)no2)c(Cl)c1 (configuration not stated),0,0,1,2,1,x,x
CC(C)Cc1nnc(NC(=O)C2=COCCO2)s1,-1,3.8*,2,7,2,x,x
CN(C)/C=N/NC(=O)c1ccc(Cl)cc1,-2,0,x,2,-1,x,x
CCOC(=O)/C=C/C(=O)N1CCc2ccccc21,-1,-1,-1,0,3,x,x
O=C(Cn1nnc(-c2ccc3c(c2)OCO3)n1)Nc1ccccc1C(=O)O,-1,4.9*,0,3,1,2,3.1*
Cn1c(NCc2cccnc2)nc2cc(-c3cccc(C(F)(F)F)c3)sc2c1=O,-1,0,x,-3,-1,x,x
COc1cc(Cl)ccc1OCc1cc(C(=O)N2C[C@@H]3CCC[C@H]2C3)no1,0,5.2*,1,9,4,7.5*,4.9*
COc1cc2c(O)c3c(c(-c4ccc5c(c4)OCO5)c2cc1OC)C(=O)OC3,-2,6.6*,-1,-6,-2,15*,-5
Oc1ccc(/C=N/Nc2ncnc3nc[nH]c23)cc1,0,0,3,7,0,x,x
COc1ccc(C(=O)N=c2sc3c(C)ccc(OC)c3n2C)cc1,0,4.8*,4,13*,5,3,-4
CCOC(=O)CC1CCCCN1Cc1cn[nH]c1-c1ccc(F)cc1F (configuration not stated),-1,0,4.7*,-4,-2,x,x
COc1ccc(NC(=O)NC2CCCCCCC2)cc1,0.9*,12*,2,13*,5.8*,10*,5.8*
CC[C@H](C)C(=O)O[C@H]1C[C@@H](C)C=C2C=C[C@H](C)[C@H](CC[C@@H]3C[C@@H](O)CC(=O)O3)[C@H]21,-1,5.2*!,0,1,0,2,0
CCOC(=O)c1c(NC(=O)COC)sc(C)c1C,-1,0,0,-2,-2,x,x
SMILES,ssDAF12 agonist,DAX1 inh-1,DAX1 inh-2,hgDAF12 agonist,hcDAF-12 act,DAX1 conf,SF1 mutant ctr
C/C(=N\NC(=O)c1ccc(O)cc1)c1ccc(NC(=O)Cc2ccccc2)cc1,0,5.5*,2,12*,2,3,1
Cc1ccc(C(=O)Nc2ccc(Cl)cc2C)c(Cl)c1,0,6.7*,1,12*,5,7.2*,5.4*
COC(=O)Cc1c(O)ccn(CCc2c[nH]c3ccccc23)c1=O,-1,0,1,4,0,x,x
O=C(Nc1ccc(Cl)cc1)Nc1ccc2c(c1)OCO2,0,6.4*,1,12*,5.7*,8.7*,6.6*
Nc1ccc(-c2nnc(-c3ccc(N)cc3)o2)cc1,0,2,4.4*,7,2,x,x
N#Cc1c(NC(=O)/C=C/c2ccco2)sc2c1CCCC2,1,5.1*,2,6,6.2*,31*,-6
Cc1ccc(N=Nc2c(N)nn3c(N)c(C#N)c(C)nc23)cc1,-1,1,2,2,0,x,x
Oc1ccc(-c2csc(Nc3ccccn3)n2)c(O)c1,1,1,4.6*,9,4,x,x
Cc1ccc(O)c(N=Nc2ccccc2)n1,0,5.6*,1,12*,4,10*,6.5*
COc1ccc(-n2c(C)cc(-c3cn4cccc(C)c4n3)c2C)cc1,-1,0,1,-1,3,x,x
COc1cccc(-c2nnc(N)o2)c1,-1,1,0,1,1,x,x
CCC(C)NC(=O)C1CCN(c2nc(OC)nc(OC)n2)CC1 (configuration not stated),-1,0,0,1,-1,x,x
O=C(Nc1nccs1)c1ccc(Br)cc1,0,1,3,9,5,x,x
CC(Nc1nc(-c2ccccc2)nc2ccccc12)c1ccccc1 (configuration not stated),-1,4.7*,1,7,0,7.3*,0
CC1=C(C(=O)Nc2ccc(CC(=O)NCc3ccc(OC(C)C)cc3)cc2)SCCO1,1.0*,15*,0,8,5.9*,23*,-3
CC(=O)c1cc(-c2ccccc2-c2ccccc2)c(=O)n2c1CCC2,-2,0,x,-1,-1,x,x
